Records with an inconclusive call do not appear. Calls of active or inactive are those of the source. The call rests on the fitted dose curve; in most records, active means well fitted curve in the direction sought with a large enough effect in the repeat runs; inconclusive means weak or mixed curves; inactive means no such curve, though single readings can be large; an effect the other way counts as inactive or inconclusive. Where a SMILES comes first, the peptide text is derived from it. [ ]: non-standard residue; d: D form. pGlu = O=C1CC[C@@H](C(=O)O)N1
Columns and labels:
[1] = A CellTox Green Cytotoxicity Assay to monitor cytotoxicity in HEK293 cells - 40 hour (AID 1224871); further: nearly all actives have a fitted effect of over 45% in size
How it was run: (§1)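 Fluorescence intensity, read at 0, 8, 16, 24, 32 and 40 h of compound treatment, reflected dye binding to DNA of dead HEK293 cells; compounds (23 nL, DMSO) were added 5 h after plating cells with reagent.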

[2] = qHTS RealTime-Glo MT Cell Viability Assay in HEK293 cells - 16 hour (AID 1224872); further: top concentration of the series differs between compounds; nearly all actives have a fitted effect of over 50% in size
How it was run: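 Homogeneous bioluminescent viability format in HEK293 cells (600 cells/well). Following 5 h at 37 C/5% CO2, 23 nL compound was pintooled; the signal was measured repeatedly during 40 h incubation.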

[3] = qHTS RealTime-Glo MT Cell Viability Assay in HepG2 cells - 8 hour (AID 1224873); further: nearly all actives have a fitted effect of over 55% in size
How it was run: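 HepG2 cells (600/well) mixed with RealTime-Glo MT reagent, settled 5 h at 37 C/5% CO2 before compound addition. Nonlytic NanoLuc luminescence from viable-cell prosubstrate reduction read repeatedly during 40 h treatment at 37 C.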

[4] = qHTS RealTime-Glo MT Cell Viability Assay in HEK293 cells - 40 hour (AID 1224874); conditions: RealTime-Glo luminescence; max response: stronger effect = lower value; further: nearly all actives have a fitted effect of over 50% in size
How it was run: (§2)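 Viable HEK293 cells reduce a cell-permeant prosubstrate; the product diffuses out and is consumed by NanoLuc in the medium to give light. Compounds went in after a 5 h incubation and plates were read over the treatment course.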

[5] = A CellTox Green Cytotoxicity Assay to monitor cytotoxicity in HEK293 cells - 24 hour (AID 1224875); further: series mostly up to about 77 µM; nearly all actives have a fitted effect of over 45% in size
How it was run: as §1

[6] = A CellTox Green Cytotoxicity Assay to monitor cytotoxicity in HepG2 cells - 16 hour (AID 1224876); further: nearly all actives have a fitted effect of over 45% in size
How it was run: (§3)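 Using 1536-well format, dye-containing HepG2 suspension was seeded, allowed 5 h at 37 C/5% CO2, dosed by pintool with compounds, positive and negative controls, and imaged for fluorescence across 40 h.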

[7] = qHTS RealTime-Glo MT Cell Viability Assay in HepG2 cells - 32 hour (AID 1224877); further: nearly all actives have a fitted effect of over 55% in size
How it was run: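 Cell number in HepG2 cultures estimated from NanoLuc luminescence generated by metabolic reduction of a prosubstrate by living cells. The homogeneous, nonlytic format allowed repeated reads at 0, 8, 16, 24, 32 and 40 h of compound exposure.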

[8] = A CellTox Green Cytotoxicity Assay to monitor cytotoxicity in HepG2 cells - 24 hour (AID 1224878); further: nearly all actives have a fitted effect of over 45% in size
How it was run: as §3

[9] = A CellTox Green Cytotoxicity Assay to monitor cytotoxicity in HepG2 cells - 40 hour (AID 1224879); further: nearly all actives have a fitted effect of over 40% in size
How it was run: as §3

[10] = qHTS RealTime-Glo MT Cell Viability Assay in HEK293 cells - 0 hour (AID 1224880)
How it was run: as §2
On the % scale 0 is the no-effect control and ±100 the full control effect.

CN(C)CCCN(C)CCCN(C)C
inactive: Potency [1] | Potency [2] | outcome [3] | max response [4] -6.89% | outcome [5] | outcome [6] | Potency [7] | outcome [8] | Potency [9] | Potency [10]

CC(C)=CCC/C(C)=C/C#N
inactive: Potency [1] | Potency [2] | outcome [3] | max response [4] 2.39% | outcome [5] | outcome [6] | Potency [7] | outcome [8] | Potency [9] | Potency [10]

CC1(C)OC[C@@H](COC(=O)CCc2ccc(OC[C@@H](O)CNCCNC(=O)N3CCOCC3)cc2)O1
inactive: Potency [1] | Potency [2] | outcome [3] | max response [4] 4.31% | outcome [5] | outcome [6] | Potency [7] | outcome [8] | Potency [9] | Potency [10]

CCCc1ncc(C[n+]2ccccc2C)c(N)n1
inactive: Potency [1] | Potency [2] | outcome [3] | max response [4] 6.68% | outcome [5] | outcome [6] | Potency [7] | outcome [8] | Potency [9] | Potency [10]

C=C(C)C(=O)OCC(O)CO (stereo not given)
inactive: Potency [1] | Potency [2] | outcome [3] | max response [4] 2.31% | outcome [5] | outcome [6] | Potency [7] | outcome [8] | Potency [9] | Potency [10]

CCN1CCOCC1
inactive: Potency [1] | Potency [2] | outcome [3] | max response [4] -0.712% | outcome [5] | outcome [6] | Potency [7] | outcome [8] | Potency [9] | Potency [10]

CCCCN1C=CN(C)C1
inactive: cytotoxicity increase [1] -12.1% [at 15.8 µM] | activity change, negative = cytotoxicity [2] 5.82% [at 15.8 µM] | viability change, negative = cytotoxic [3] 2.13% [at 15.8 µM] | max response [4] 9.09% | activity change [5] -7.42% [at 15.8 µM] | cytotoxicity increase [6] -14.5% [at 15.8 µM] | activity change, negative = cytotoxic [7] -0.21% [at 15.8 µM] | cytotoxicity [8] -16.6% [at 15.8 µM] | cytotoxicity increase [9] -22.4% [at 15.8 µM] | activity change, negative = cytotoxicity [10] 0.0716% [at 15.8 µM]

O=C(O)CC(C(=O)O)S(=O)(=O)O (stereo not given)
inactive: Potency [1] | Potency [2] | outcome [3] | max response [4] 5.69% | outcome [5] | outcome [6] | Potency [7] | outcome [8] | Potency [9] | Potency [10]

CC(=O)N1C[C@H](O)C[C@H]1C(=O)O
inactive: Potency [1] | Potency [2] | outcome [3] | max response [4] 6.07% | outcome [5] | outcome [6] | Potency [7] | outcome [8] | Potency [9] | Potency [10]

Cc1coc2ccccc2c1=O
inactive: Potency [1] | Potency [2] | outcome [3] | max response [4] -0.146% | outcome [5] | outcome [6] | Potency [7] | outcome [8] | Potency [9] | Potency [10]

O=C1CCCCCCCCCCCCCCO1
inactive: Potency [1] | Potency [2] | outcome [3] | max response [4] 0.109% | outcome [5] | outcome [6] | Potency [7] | outcome [8] | Potency [9] | Potency [10]

CCOC(=O)CCC(=O)OCC
inactive: Potency [1] | Potency [2] | outcome [3] | max response [4] 3.67% | outcome [5] | outcome [6] | Potency [7] | outcome [8] | Potency [9] | Potency [10]

CCC(C)(CN(C)C)OC(=O)c1ccccc1 (stereo not given)
inactive: Potency [1] | Potency [2] | outcome [3] | max response [4] 12.1% | outcome [5] | outcome [6] | Potency [7] | outcome [8] | Potency [9] | Potency [10]

COc1cc(C(=O)OC(COCCC(C)C)CN2CCOCC2)cc(OC)c1OC (stereo not given)
inactive: Potency [1] | Potency [2] | outcome [3] | max response [4] -2.35% | outcome [5] | outcome [6] | Potency [7] | outcome [8] | Potency [9] | Potency [10]

Cc1ccc(-c2ccccc2C#N)cc1
inactive: Potency [1] | Potency [2] | outcome [3] | max response [4] 1.26% | outcome [5] | outcome [6] | Potency [7] | outcome [8] | Potency [9] | Potency [10]

C[N+]1(CC2COC(c3ccccc3)(c3ccccc3)O2)CCCCC1 (stereo not given)
inactive: cytotoxicity increase [1] -8.19% [at 15.8 µM] | activity change, negative = cytotoxicity [2] -1.95% [at 15.8 µM] | viability change, negative = cytotoxic [3] 1.12% [at 15.8 µM] | max response [4] -1.89% | activity change [5] -7.42% [at 15.8 µM] | cytotoxicity increase [6] -3.73% [at 15.8 µM] | activity change, negative = cytotoxic [7] -9% [at 15.8 µM] | cytotoxicity [8] -0.651% [at 15.8 µM] | cytotoxicity increase [9] -0.954% [at 15.8 µM] | activity change, negative = cytotoxicity [10] -4.13% [at 15.8 µM]

COc1c(N2CCNC(C)C2)c(F)cc2c(=O)c(C(=O)O)cn(C3CC3)c12 (stereo not given)
inactive: Potency [1] | Potency [2] | outcome [3] | max response [4] 14% | outcome [5] | outcome [6] | Potency [7] | outcome [8] | Potency [9] | Potency [10]

CCCCc1ccc2c(n1)[C@@H](c1ccc(OC)cc1C[C@H](C)C(=O)O)[C@H](C(=O)O)[C@H]2c1ccc2c(c1)OCO2
inactive: Potency [1] | Potency [2] | outcome [3] | max response [4] 0.185% | outcome [5] | outcome [6] | Potency [7] | outcome [8] | Potency [9] | Potency [10]

CCC(C)(CCCC(C)C)OC(C)=O (stereo not given)
inactive: Potency [1] | Potency [2] | outcome [3] | max response [4] 6.35% | outcome [5] | outcome [6] | Potency [7] | outcome [8] | Potency [9] | Potency [10]

O=C1NC(=O)C2CC=CCC12 (stereo not given)
inactive: Potency [1] | Potency [2] | outcome [3] | max response [4] 11.2% | outcome [5] | outcome [6] | Potency [7] | outcome [8] | Potency [9] | Potency [10]

COc1cccc(OC)c1C(=O)N[C@@H]1C(=O)N2[C@@H]1SC(C)(C)[C@@H]2C(=O)O
inactive: Potency [1] | Potency [2] | outcome [3] | max response [4] 4.53% | outcome [5] | outcome [6] | Potency [7] | outcome [8] | Potency [9] | Potency [10]

C[C@@H]1C[C@H]2[C@@H]3C[C@H](F)C4=CC(=O)C(Cl)=C[C@]4(C)[C@@]3(F)[C@@H](O)C[C@]2(C)[C@@]1(O)C(=O)CO
inactive: Potency [1] | Potency [2] | outcome [3] | max response [4] -27.2% | outcome [5] | outcome [6] | Potency [7] | outcome [8] | Potency [9] | Potency [10]

CC1=NS(=O)(=O)c2cc(Cl)ccc2N1
inactive: Potency [1] | Potency [2] | outcome [3] | max response [4] 2.07% | outcome [5] | outcome [6] | Potency [7] | outcome [8] | Potency [9] | Potency [10]

CCCCN(CCC(=O)OCC)C(C)=O
inactive: Potency [1] | Potency [2] | outcome [3] | max response [4] 0.53% | outcome [5] | outcome [6] | Potency [7] | outcome [8] | Potency [9] | Potency [10]

CN1CC(=O)N/C1=N/C(=O)Nc1cccc(Cl)c1
inactive: Potency [1] | Potency [2] | outcome [3] | max response [4] -14.4% | outcome [5] | outcome [6] | Potency [7] | outcome [8] | Potency [9] | Potency [10]

O=C(O)CNC(=O)c1ccc(CO)o1
inactive: Potency [1] | Potency [2] | outcome [3] | max response [4] 3.96% | outcome [5] | outcome [6] | Potency [7] | outcome [8] | Potency [9] | Potency [10]

CCCCCCC1CCC(=O)O1 (stereo not given)
inactive: Potency [1] | Potency [2] | outcome [3] | max response [4] 4.76% | outcome [5] | outcome [6] | Potency [7] | outcome [8] | Potency [9] | Potency [10]

CC(=O)N[C@H]1[C@H]([C@H](O)[C@H](O)CO)OC(C(=O)O)=C[C@@H]1N=C(N)N
inactive: Potency [1] | Potency [2] | outcome [3] | max response [4] 2.18% | outcome [5] | outcome [6] | Potency [7] | outcome [8] | Potency [9] | Potency [10]

CCOC(=O)c1ccccc1
inactive: Potency [1] | Potency [2] | outcome [3] | max response [4] -0.292% | outcome [5] | outcome [6] | Potency [7] | outcome [8] | Potency [9] | Potency [10]

CC(C)COC(=O)c1ccc(N)cc1
inactive: Potency [1] | Potency [2] | outcome [3] | max response [4] -12.8% | outcome [5] | outcome [6] | Potency [7] | outcome [8] | Potency [9] | Potency [10]

CCNC(=O)[C@@H]1CCCN1C(=O)[C@H](CCCN=C(N)N)NC(=O)[C@H](CC(C)C)NC(=O)CNC(=O)[C@H](Cc1ccc(O)cc1)NC(=O)[C@H](CO)NC(=O)[C@H](Cc1c[nH]c2ccccc12)NC(=O)[C@H](Cc1cnc[nH]1)NC(=O)[C@@H]1CCC(=O)N1 ([pGlu]HWSYGLRP-NHEt)
inactive: Potency [1] | Potency [2] | outcome [3] | max response [4] 7.73% | outcome [5] | outcome [6] | Potency [7] | outcome [8] | Potency [9] | Potency [10]

O=Cc1cccc(Br)c1
inactive: Potency [1] | Potency [2] | outcome [3] | max response [4] 4.64% | outcome [5] | outcome [6] | Potency [7] | outcome [8] | Potency [9] | Potency [10]

CCN1C=CN(C)C1C (stereo not given)
inactive: Potency [1] | Potency [2] | outcome [3] | max response [4] 0.14% | outcome [5] | outcome [6] | Potency [7] | outcome [8] | Potency [9] | Potency [10]

O=C(c1ccccc1)C1(O)CCCCC1
inactive: Potency [1] | Potency [2] | outcome [3] | max response [4] -2.37% | outcome [5] | outcome [6] | Potency [7] | outcome [8] | Potency [9] | Potency [10]

CC(C)(C)OC(=O)c1cccc(N)c1
inactive: Potency [1] | Potency [2] | outcome [3] | max response [4] -10% | outcome [5] | outcome [6] | Potency [7] | outcome [8] | Potency [9] | Potency [10]

CC(COc1ccccc1)NN (stereo not given)
inactive: Potency [1] | Potency [2] | outcome [3] | max response [4] 2.34% | outcome [5] | outcome [6] | Potency [7] | outcome [8] | Potency [9] | Potency [10]

CC(C)(C#N)Nc1nc(Cl)nc(NC2CC2)n1
inactive: Potency [1] | Potency [2] | outcome [3] | max response [4] 1.79% | outcome [5] | outcome [6] | Potency [7] | outcome [8] | Potency [9] | Potency [10]

— PubChem BioAssay (Tox21)
